Laboratory results: PubChem BioAssay (EPA / NIEHS)
Activity calls are given as the source filed them. The calls were made as follows: active = hit-call score of the fitted dose curve at least 0.9, where 1 is the maximum; inactive = score below 0.9.

Legend:
[1] = read-out: Monokine induced gamma interferon (MIG), CXCL9 (gene 4283); test: BSK_hDFCGF_MIG: BioMAP Diversity Plus: hDFCGF Assay for Monokine induced gamma interferon (MIG) Biomarker Activity (AID 2283063); conditions: primary human foreskin fibroblasts; actives raise or lower the signal
How it was run: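 Endpoint derived by bidirectional fitting relative to DMSO; MIG quantified via ELISA in primary human foreskin fibroblasts harvested 24 h after dosing.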

[2] = read-out: Matrix Metallopeptidase 1 (MMP1), MMP1 (gene 4312); test: BSK_hDFCGF_MMP1: BioMAP Diversity Plus: hDFCGF Assay for Matrix Metallopeptidase 1 (MMP1) Biomarker Activity (AID 2283064); conditions: primary human foreskin fibroblasts; actives raise or lower the signal
How it was run: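 MMP1 levels quantified by ELISA 24 h after dosing human dermal fibroblast cultures, with parallel SRB total-protein staining for overt cytotoxicity. Data fitted in both directions against DMSO baseline.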

[3] = read-out: Vascular cell adhesion molecule 1 (VCAM1), VCAM1 (gene 7412); test: BSK_hDFCGF_VCAM1: BioMAP Diversity Plus: hDFCGF Assay for Vascular cell adhesion molecule 1 (VCAM1) Biomarker Activity (AID 2283065); conditions: primary human foreskin fibroblasts; actives raise or lower the signal
How it was run: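 Measured after 24 h chemical treatment of primary human skin fibroblasts, VCAM-1 was detected by ELISA and concentration-response analysed in both directions versus DMSO vehicle.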

[4] = read-out: Plasminogen activator inhibitor-1 (PAI1), SERPINE1 (gene 5054); test: BSK_hDFCGF_PAI1: BioMAP Diversity Plus: hDFCGF Assay for Plasminogen activator inhibitor-1 (PAI1) Biomarker Activity (AID 2283066); conditions: primary human foreskin fibroblasts; actives raise or lower the signal
How it was run: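 PAI-1 levels in human dermal foreskin fibroblasts were quantified by ELISA 24 h after dosing, with gain or loss analysed against DMSO. Overt cytotoxicity was checked by sulforhodamine B total-protein staining in parallel cultures.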

[5] = read-out: Intercellular Adhesion Molecule 1 (ICAM1), ICAM1 (gene 3383); test: BSK_KF3CT_ICAM1: BioMAP Diversity Plus: KF3CT Assay for Intercellular Adhesion Molecule 1 (ICAM1) Biomarker Activity (AID 2283067); conditions: primary human keratinocytes with fibroblasts; actives raise or lower the signal
How it was run: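 Bidirectional curve fitting against a DMSO baseline was applied to ICAM-1 ELISA signal from primary human skin co-cultures harvested 24 h after treatment, with SRB staining of parallel wells for overt cytotoxicity.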

[6] = read-out: Interferon-gamma inducible Protein 10 (IP10), CXCL10 (gene 3627); test: BSK_KF3CT_IP10: BioMAP Diversity Plus: KF3CT Assay for Interferon-gamma inducible Protein 10 (IP10) Biomarker Activity (AID 2283068); conditions: primary human keratinocytes with fibroblasts; actives raise or lower the signal
How it was run: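 Signal is secreted/surface IP-10 by ELISA in a human primary skin co-culture of keratinocytes and foreskin fibroblasts, taken 24 h post-dosing; DMSO served as negative control.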

[7] = BSK_KF3CT_SRB: Viability Assessment in the BioMAP Diversity Plus: KF3CT Assay (AID 2283069); conditions: primary human keratinocytes with fibroblasts;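 also: read 24 h after compound addition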
How it was run: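 Cytotoxicity was gauged by SRB staining (0.1% SRB, 10% TCA fixation, 560 nm) of parallel cultures at 24 h. The cells were primary human skin keratinocytes co-cultured with fibroblasts, and activity was fitted in both directions against DMSO.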

[8] = read-out: Interleukin-1 alpha (IL1a), IL1A (gene 3552); test: BSK_KF3CT_IL1a: BioMAP Diversity Plus: KF3CT Assay for Interleukin-1 alpha (IL1a) Biomarker Activity (AID 2283070); conditions: primary human keratinocytes with fibroblasts; actives raise or lower the signal
How it was run: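 IL-1a was detected by ELISA 24 h after chemical treatment of a co-culture of human skin keratinocytes and foreskin fibroblasts. Gain or loss of signal was fitted against the DMSO baseline.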

[9] = read-out: TIMP metallopeptidase inhibitor 2 (TIMP2), TIMP2 (gene 7077); test: BSK_KF3CT_TIMP2: BioMAP Diversity Plus: KF3CT Assay for TIMP metallopeptidase inhibitor 2 (TIMP2) Biomarker Activity (AID 2283071); conditions: primary human keratinocytes with fibroblasts; actives raise or lower the signal
How it was run: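 TIMP-2 measured by ELISA at 24 h in human keratinocyte/fibroblast primary co-cultures exposed to chemicals. Both increases and decreases were fitted against DMSO. Parallel cultures were stained with SRB for total protein as an overt-cytotoxicity check.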

[10] = read-out: Transforming growth factor beta 1 (TGFb1), TGFB1 (gene 7040); test: BSK_KF3CT_TGFb1: BioMAP Diversity Plus: KF3CT Assay for Transforming growth factor beta 1 (TGFb1) Biomarker Activity (AID 2283072); conditions: primary human keratinocytes with fibroblasts; actives raise or lower the signal
How it was run: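 ELISA quantifies TGF-b1 at 24 h post-dose in a primary human skin co-culture of keratinocytes and fibroblasts, with gain or loss judged against DMSO. Parallel SRB total-protein staining flags overt cytotoxicity.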

[11] = read-out: C-C motif chemokine 2 (Homo sapiens) (UniProt P13500); test: BSK_KF3CT_MCP1: BioMAP Diversity Plus: KF3CT Assay for Monocyte Chemoattractant Protein 1 (MCP1/CCL2) Biomarker Activity (AID 2283073); conditions: primary human keratinocytes with fibroblasts; actives raise or lower the signal
How it was run: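 Biomarker MCP-1 is measured by ELISA in primary human keratinocytes co-cultured with foreskin fibroblasts, 24 h after chemical treatment; DMSO serves as the negative control and activity baseline.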

[12] = read-out: Matrix Metallopeptidase 9 (MMP9), MMP9 (gene 4318); test: BSK_KF3CT_MMP9: BioMAP Diversity Plus: KF3CT Assay for Matrix Metallopeptidase 9 (MMP9) Biomarker Activity (AID 2283074); conditions: primary human keratinocytes with fibroblasts; actives raise or lower the signal
How it was run: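 MMP-9 quantified by ELISA after 24 h chemical treatment of primary human skin keratinocyte/fibroblast co-cultures; gain or loss fitted against DMSO, with parallel SRB staining (0.1% SRB, 560 nm) for overt cytotoxicity.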

[13] = read-out: urokinase plasminogen activator (uPA), PLAU (gene 5328); test: BSK_KF3CT_uPA: BioMAP Diversity Plus: KF3CT Assay for urokinase plasminogen activator (uPA) Biomarker Activity (AID 2283075); conditions: primary human keratinocytes with fibroblasts; actives raise or lower the signal
How it was run: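 ELISA read-out of uPA 24 h after dosing human skin keratinocytes co-cultured with foreskin fibroblasts. Signal change fitted both ways relative to DMSO; sulforhodamine B on parallel cultures marks overt cytotoxicity.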

CD40, CD40 (gene 958) = test: BSK_LPS_CD40: BioMAP Diversity Plus: LPS Assay for CD40 Biomarker Activity (AID 2283076); conditions: primary human HUVEC with PBMC; actives raise or lower the signal
How it was run: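 Using a multiplexed primary human co-culture (umbilical vein endothelium plus PBMC), CD40 was read by ELISA 24 h after dosing, with cytotoxicity tracked by sulforhodamine B staining of parallel cultures and activity fitted bidirectionally versus DMSO.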

[14] = read-out: E-selectin (Homo sapiens) (UniProt P16581); test: BSK_LPS_Eselectin: BioMAP Diversity Plus: LPS Assay for Eselectin Biomarker Activity (AID 2283077); conditions: primary human HUVEC with PBMC; actives raise or lower the signal
How it was run: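 Dose chemical onto LPS-driven HUVEC/PBMC co-culture; after 24 h, run ELISA for E-selectin; fit up- and down-going responses relative to DMSO control.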

[15] = read-out: Interleukin-8 (IL8), CXCL8 (gene 3576); test: BSK_LPS_IL8: BioMAP Diversity Plus: LPS Assay for Interleukin-8 (IL8) Biomarker Activity (AID 2283078); conditions: primary human HUVEC with PBMC; actives raise or lower the signal
How it was run: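 In this LPS system, chemical-treated human umbilical vein endothelium/PBMC co-cultures were harvested at 24 h for IL-8 ELISA.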

[16] = BSK_LPS_SRB: Viability Assessment in the BioMAP Diversity Plus: LPS Assay (AID 2283079); conditions: primary human HUVEC with PBMC;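 also: total protein by sulforhodamine B absorbance as a cytotoxicity measure; measured one day after compound addition; fitted in both directions against DMSO so loss or gain of signal counts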
How it was run: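 Cytotoxicity endpoint in human endothelial–PBMC co-culture: 24 h exposure, then SRB (0.1%) staining, 560 nm read.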

[17] = read-out: Monocyte Chemoattractant Protein-1 (MCP1), CCL2 (gene 6347); test: BSK_LPS_MCP1: BioMAP Diversity Plus: LPS Assay for Monocyte Chemoattractant Protein-1 (MCP1) Biomarker Activity (AID 2283081); conditions: primary human HUVEC with PBMC; actives raise or lower the signal
How it was run: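 Values derive from bidirectional fitting against DMSO of ELISA-measured MCP-1 in a human primary endothelial and mononuclear cell co-culture, 24 h after chemical addition under LPS activation.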

[18] = BSK_LPS_PGE2: BioMAP Diversity Plus: LPS Assay for Prostaglandin E2 (PGE2) Biomarker Activity (AID 2283082); conditions: primary human HUVEC with PBMC; actives raise or lower the signal;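 as to AC50: secreted prostaglandin E2 measured by ELISA in LPS-stimulated co-culture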
How it was run: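 PGE2 release measured by ELISA in an LPS-activated co-culture of human umbilical vein endothelial cells and peripheral blood mononuclear cells, read at 24 h post-dosing. DMSO served as baseline for bidirectional curve fitting.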

[19] = read-out: Interleukin-1 alpha (IL1a), IL1A (gene 3552); test: BSK_LPS_IL1a: BioMAP Diversity Plus: LPS Assay for Interleukin-1 alpha (IL1a) Biomarker Activity (AID 2283080); conditions: primary human HUVEC with PBMC; actives raise or lower the signal
How it was run: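 Primary human HUVEC and PBMC co-culture stimulated with LPS is dosed and harvested at 24 h. Both increases and decreases in ELISA-measured IL-1a are scored relative to DMSO.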

Measured: AC50

Chain of E-selectin (Homo sapiens) (P16581 whole entry, looked up): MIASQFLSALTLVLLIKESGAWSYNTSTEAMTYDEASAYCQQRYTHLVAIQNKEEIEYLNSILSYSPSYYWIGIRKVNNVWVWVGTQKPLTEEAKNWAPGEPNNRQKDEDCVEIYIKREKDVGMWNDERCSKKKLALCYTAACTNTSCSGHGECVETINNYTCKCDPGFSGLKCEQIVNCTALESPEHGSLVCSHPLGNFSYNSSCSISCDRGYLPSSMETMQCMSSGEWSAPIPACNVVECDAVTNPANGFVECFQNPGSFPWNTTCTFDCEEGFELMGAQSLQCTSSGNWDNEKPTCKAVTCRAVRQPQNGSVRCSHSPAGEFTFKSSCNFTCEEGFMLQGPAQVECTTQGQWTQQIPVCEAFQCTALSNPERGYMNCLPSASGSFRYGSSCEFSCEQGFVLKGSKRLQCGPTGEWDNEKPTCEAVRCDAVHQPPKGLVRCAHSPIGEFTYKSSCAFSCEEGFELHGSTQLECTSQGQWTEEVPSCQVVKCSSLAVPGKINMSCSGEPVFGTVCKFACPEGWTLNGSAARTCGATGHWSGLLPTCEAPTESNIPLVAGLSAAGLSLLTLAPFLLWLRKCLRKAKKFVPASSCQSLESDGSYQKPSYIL

CNCc1ccc(NC(=O)c2c[nH]c3c2C(=O)CCC3)cc1
inactive: [1] | [2] | [3] | [4] | [5] | [6] | [7] | [8] | [9] | [10] | [11] | [12] | [13] | CD40, CD40 (gene 958) | [14] | [15] | [16] | [17] | [18]

CC(C)=CCC/C(C)=C\CO
inactive: [1] | [2] | [3] | [4] | [5] | [6] | [7] | [8] | [9] | [11] | [12] | [13] | [14] | [15] | [16] | [17] | [18]

CC(O)CN(CCN(CC(C)O)CC(C)O)CC(C)O (stereo not drawn)
inactive: [1] | [2] | [3] | [4] | [5] | [6] | [7] | [8] | [9] | [10] | [11] | [12] | [13] | CD40, CD40 (gene 958) | [14] | [15] | [16] | [17] | [18]

CCNc1ccccc1
inactive: [1] | [2] | [3] | [4] | [5] | [6] | [7] | [8] | [9] | [10] | [11] | [12] | [13] | CD40, CD40 (gene 958) | [14] | [15] | [16] | [19] | [17] | [18]

O=C1CCCCCN1
inactive: [1] | [2] | [3] | [4] | [5] | [6] | [7] | [8] | [9] | [10] | [11] | [12] | [13] | CD40, CD40 (gene 958) | [14] | [15] | [16] | [17] | [18]

COc1ccc(-n2nc(C(F)F)cc2-c2ccc(S(C)=O)cc2)cc1 (stereo not drawn)
inactive: [1] | [2] | [3] | [4] | [5] | [6] | [7] | [8] | [9] | [10] | [11] | [12] | [13] | [14] | [15] | [16] | [17]
active: CD40, CD40 (gene 958) 1700 nM | [19] 4920 nM | [18] 342 nM

CC[C@H]1OC(=O)[C@H](C)[C@@H](O[C@H]2C[C@@](C)(OC)[C@@H](O)[C@H](C)O2)[C@H](C)[C@@H](O[C@@H]2O[C@H](C)C[C@H](N(C)C)[C@H]2O)[C@](C)(O)C[C@@H](C)C(=O)[C@H](C)[C@@H](O)[C@]1(C)O
inactive: [1] | [2] | [3] | [4] | [5] | [6] | [7] | [9] | [10] | [11] | [12] | [13] | CD40, CD40 (gene 958) | [14] | [15] | [16] | [19] | [17] | [18]
